Screens from PubChem BioAssay.
This is a sample that favours compounds with a hit; in the whole collection about 2.1% have one here.
TDP-43 yeast inh = rescues yeast growth from TDP-43 toxicity; TDP-43 expressing yeast growth rescue, BacTiter-Glo, 24 h; Potency, µM (top dose mostly 46.1 µM), for the others: top-dose growth rescue (activation), actives largely listed as activators; 410,000 compounds, 1.8% hits; AID 652104; further: % of control where 0% means no effect; nearly all actives have a fitted effect of over 50% in size
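Yeast expressing TDP-43 (pregrown in raffinose, seeded at OD600=0.02 in galactose medium) exposed to compounds 24 hr at 30 deg C. Growth read by BacTiter-Glo luminescence; rescue of toxicity appears as increased signal.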
FUS yeast rescue = suppressors of FUS proteinopathy in yeast; S. cerevisiae FUS-expressing, growth rescue, OD600, 24 h; Potency, µM (titrated, usually from 76.6 µM), most hits filed as activators; 390,000 compounds, 0.24% hits; AID 1347120;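 further: plate controls were DMSO vehicle for no effect and reference control for full effect; nearly all actives have a fitted effect of over 55% in size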
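Yeast FUS proteinopathy model; galactose-induced FUS (2%), starting OD 0.005. Cpds in dilution series, 24hr, 30C, 99% humidity. Abs 600 nm growth. Pos ctrl CP55940 (top 92uM final); neg ctrl DMSO.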
aSyn yeast inh = inhibitors of alpha-synuclein toxicity in yeast. Yeast expressing alpha-synuclein, growth rescue, BacTiter-Glo, 24 h. Potency, µM (titrated, usually from 46.1 µM), for inactives: at the highest dose growth rescue (activation), most hits filed as activators. 370,000 compounds, 0.14% hits; further: % of control where 0% means no effect; nearly all actives have a fitted effect of over 65% in size
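Screening used galactose-induced yeast with toxic alpha-synuclein levels, exposed to compound for 24 hr at 30 deg C. Cell growth, read with BacTiter-Glo luminescence, gave the measured signal.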
Abeta yeast res = restores growth of yeast expressing A-beta42 peptide; Potency, µM (titrated, usually from 46.1 µM), usual class: activators; yeast expressing A-beta42, growth rescue, OD600, 48 h; response scale: 0% DMSO, 100% iron-clioquinol control; 410,000 compounds, 0.063% hits; further: nearly all actives have a fitted effect of over 55% in size
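Yeast A-beta toxicity model in growth medium with pinned compounds, 48 h at 30 C; growth read as absorbance at 600 nm. Normalized to FeCl3/clioquinol equimolar mix (positive) and DMSO (negative).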
* marks the source's active call; other numbers are inactive results; i = inactive; ? = inconclusive; nt = no result shown; [ ] = remark or other dose. The call rests on the fitted dose curve; in most records, active means well fitted curve in the direction sought with a large enough effect; inconclusive means small, poorly fitted or top-dose-only effect, or another doubt; inactive means no such curve, though single readings can be large; an effect the other way counts as inactive or inconclusive. Potency means the concentration at half of the fitted maximal effect.

SMILES	TDP-43 yeast inh	FUS yeast rescue	aSyn yeast inh	Abeta yeast res
Cc1ccc(S(=O)(=O)N2CCC(C)CC2)c([N+](=O)[O-])c1	18µM*	i	14%	i
COc1ccc(N2CCN(C(=O)c3ccc(N(C)S(=O)(=O)c4ccc(C)cc4)cc3)CC2)cc1	13µM*	?	2%	i
N/C(=N\OC(=O)c1ccc2c(c1)OCO2)c1cccc(Br)c1	6.3µM*	i	-38%	i
C=C(/C=C/c1ccc(N(C)C)cc1)c1nc2ccccc2s1	nt	nt	-67%	nt
COc1cc2c(cc1OC)/C(=C/c1ccc(Br)cc1)C(=O)OC2	13µM*	?	16%	i
Cc1cc(O)cc2c1O[C@](C)(CCC(=O)O)CC2	nt	nt	-6%	nt
O=C(/C=C/c1ccco1)NC(=S)NNC(=O)c1ccco1	?	i	11µM*	?
C[C@H](CO)N1C[C@H](C)[C@@H](CN(C)S(=O)(=O)c2cccs2)Oc2c(NC(=O)NC3CCCCC3)cccc2C1=O	5%	14µM*	-2%	i
Cc1ccccc1CS(=O)(=O)Cc1ccc(C(=O)Nc2ccccc2C)o1	nt	i	nt	nt
COCCNc1nc2cc(-c3ccc(C)cc3)sc2c(=O)n1C	11µM*	i	0%	i
O=c1oc2ccccc2c2c1ccc1ccccc12	35µM*	i	7%	i
COc1ccc(F)cc1S(=O)(=O)n1nnc2ccccc21	10µM*	?	?	i
O=C(O)c1ccc(N/N=C/c2ccc(-c3cccc(Cl)c3)o2)cc1	18µM*	i	-16%	i
C=C(C)[C@@H]1C2=CC(C(=O)OC)=C(C[C@@H](C(=C)C)[C@H]3O[C@H]3C3=C[C@H]1OC3=O)O2	nt	nt	-3%	nt
CCOc1ccccc1C(=O)N1CCC(n2nnc3cc(C)ccc32)CC1	18µM*	i	12%	i
O=C(NCc1ccccc1F)c1ccc2c(c1)OCCO2	14µM*	i	-26%	?
CN=c1scc(C)n1/N=C/c1cc(Br)c(O)c(OC)c1	11µM*	i	-2%	i
O=C(C1COc2ccccc2O1)N1CCN(S(=O)(=O)c2cc(F)ccc2F)CC1 (stereo unspecified)	28µM*	i	-2%[1.84 µM]	i
COc1cccc(NC(=S)NC(Cc2ccccc2)c2ccccc2)c1 (stereo unspecified)	11µM*	i	27%	?
COc1ccc(N2CCN(C(=O)Cn3ncc4c3-c3cc(C)ccc3OC4)CC2)cc1	6%	i	nt	i
CC(=O)c1cccc(-c2ccnc3c2CC(C(=O)Nc2ccc(F)c(Cl)c2)O3)c1 (stereo unspecified)	?	?	?	i
COC(=O)c1sc(NC(=O)COc2c(C)cccc2C)nc1C	20µM*	i	10%	i
CC(Cl)C(=O)N1CCC(C(=O)NCC2COc3ccccc3O2)CC1 (stereo unspecified)	nt	i	nt	nt
CCCCC(c1nnnn1CC1CCCO1)N1CCN(c2cc(Cl)ccc2C)CC1 (stereo unspecified)	18µM*	nt	-14%	i
CCOC(=O)c1cc2c(=O)n3ccccc3nc2n(Cc2ccco2)c1=NC(=O)c1cccc(F)c1	11%	?	nt	i
SMILES	TDP-43 yeast inh	FUS yeast rescue	aSyn yeast inh	Abeta yeast res
C=C1CC(COc2cc(=O)oc3ccccc23)(c2ccccc2)OC1=O (stereo unspecified)	7%	nt	18%	i
COc1ccc(NCc2cc3cc4c(cc3n(CC(=O)Nc3ccc(C)cc3)c2=O)OCO4)cc1	-6%	14µM*	-1%	i
O=[N+]([O-])c1cccc(C=NNc2ccc3ccccc3n2)c1O	?	nt	2µM*	i
Oc1ccccc1N1CCN(c2ncnc3scc(-c4ccc(F)cc4)c23)CC1	22µM*	?	16%	i
COc1cc2cc(CCCOC(=O)c3ccc(Br)cc3)oc(=O)c2cc1OC	13%	i	-5%	i
Cc1ccc(N2CCN(C(=O)NCc3noc4ccc(C)cc34)CC2)c(C)c1	20µM*	?	nt	i
CCc1nnc(NC(=O)c2ccccc2NC(=O)C2CCN(C(=O)c3ccco3)CC2)s1	nt	nt	0%	nt
CCOC(=O)C1CCCN(C(=O)c2sc(-c3ccccc3)nc2C)CC1 (stereo unspecified)	0%	i	13%	i
N#Cc1ccc(/C=C2\CC3(OC(=O)C4CCCC4)CCCN2C3)cc1 (stereo unspecified)	nt	i	nt	nt
N#Cc1cccc(NC(=O)O[C@@H]2CC[C@@]34CCCN3C(=O)CCC[C@H]4C2)c1	nt	i	nt	nt
Fc1cccc(F)c1CSc1nc2ccccc2[nH]1	13µM*	i	-7%	i
COc1cc(-c2cc(OC)c3c(C)oc(C)c3c(=O)c2)ccc1OC(=O)c1ccccc1C	20µM*	?	nt	i
N/C(=N\OC(=O)c1cccc2ccccc12)c1ccc(Br)cc1	?	i	-49%	i
O=CN1Cc2ccccc2-c2ccccc2C1	13µM*	i	18%	i
O=C(c1ccco1)N1CCN(c2nc3ccc(Cl)cc3s2)CC1	11µM*	i	nt	i
COc1cc(C=CC(=O)c2ccccc2)cc(OC)c1OC	14µM*	i	?	i
Cc1ccc(O)c(N)c1	17%	i	-11%	i
COc1ccc(NC(=O)Cn2c(=O)oc3cc(S(=O)(=O)NC4CCCC4)ccc32)cc1OC	8%	i	nt	i
Cc1cc(I)ccc1Nc1nc(NCCN2CCOCC2)nc(N2CCOCC2)n1	nt	nt	16%	nt
CCCCN(CC)S(=O)(=O)c1ccc(C(=O)Nc2nnc(CSC)o2)cc1	?	i	32µM*	i
CC1(C)CC(=O)C=C(Nc2ccccc2NC(=O)c2cccc(F)c2F)C1	nt	i	nt	nt
O=c1c([N+](=O)[O-])c(Cl)c2ccccc2n1Cc1ccccc1	nt	i	nt	nt
CCN(CC)C(=O)CC[C@@H]1CC[C@]2(CCCN(Cc3ccncc3)C2)O1	nt	i	nt	nt
COc1ccc([C@H]2CC(=O)C=C(c3cccc4c3sc3ccccc34)C2)cc1OC	-1%	i	10%	i
COc1ccc(/C=C/C(=O)N2CCCc3ccccc32)cc1	20µM*	nt	-1%	i
O=C(Cc1cccs1)NC1CCCCN(Cc2cccc(Cl)c2)C1=O (stereo unspecified)	nt	i	nt	nt
COc1ccccc1CCNC(=O)Cn1ccc2cc(S(=O)(=O)N3CCCCCC3)ccc21	13%	i	nt	i
COc1ccc(N(C(=O)/C=C\C(=O)Nc2ccc(Cl)cc2)C(C(=O)NCc2ccco2)c2ccc(C)cc2)cc1 (stereo unspecified)	11%	?	nt	i
Cc1c(Cl)ccc2sc(N3CCN(C(=O)c4ccco4)CC3)nc12	32µM*	?	nt	i
